Test [1] can be described thus: rapamycin-like changes in RPL19A-GFP expression – cell-based, S. cerevisiae, multiplex flow cytometry, primary screen (AID 1862; in the data active = percent of DMSO control GFP below about 86%;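 note: lower values mimic rapamycin by blocking the RPL19A rise seen in DMSO cells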). The settings on record: S. cerevisiae RPL19A-GFP strain, flow cytometry fluorescence, 3 h; at 10 µM; stronger effect = lower value. (In general: A flow cytometer gives signals particle by particle.)
Test [2] is described as follows: TOR pathway GLN3 branch reporter MEP2-GFP changes – S. cerevisiae, multiplex flow cytometry, primary screen (AID 1867;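 active = GFP response, as percent of the DMSO control, above the screen-wide mean plus 3 SD, about 139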;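 note: median GFP channel fluorescence of barcode-gated MEP2-GFP cells measured by flow cytometry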). The conditions noted are these: S. cerevisiae MEP2-GFP strain, 3 h, at 10 µM, stronger effect = higher value, 100% means same as DMSO wells.
Test [3] in a line: TOR pathway RTG branch CIT2 reporter changes – S. cerevisiae, GFP fusion, multiplex flow cytometry, primary screen (AID 1870).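 Note: barcoded CIT2-GFP strain pooled with four other GFP strains with rapamycin as positive control; median GFP fluorescence per well over plate mean of DMSO wells so 100% = DMSO.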 The settings on record: S. cerevisiae CIT2-GFP expression, 3 h, at 10 µM, stronger effect = higher value.
The nature of test [4]: TOR pathway LAP4-GFP level changes – S. cerevisiae, multiplex flow cytometry, primary screen (AID 1873;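 active = GFP signal, as percent of the solvent control, above the screen mean plus 3 SD, about 149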). The settings on record: S. cerevisiae LAP4-GFP expression, 3 h, at 10 µM, stronger effect = higher value.
Test [5] is described as follows: yeast AGP1-GFP level changes, GLN3 branch – cell-based, multiplex flow cytometry, S. cerevisiae, primary screen (AID 1887;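 active = GFP signal above the screen-wide mean plus 3 SD, that is over about 124.5% of the solvent control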;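 note: AGP1-GFP fusion strain of S. cerevisiae within a five-strain barcoded multiplex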). The settings on record: 3 h, at 10 µM, stronger effect = higher value.
The nature of test [6]: reduced mouse 2C T cell binding to pMHC/ICAM-1 vesicles – MLPCN validation set, flow cytometry, LFA-1/ICAM-1 modulator project, pilot screen (AID 2523;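 active = response below a set limit, under 55% cells CD8-positive and vesicle-bound, and CD8 cells' 90th-percentile brightness under 279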;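 for vesicle binding response: mean PE anti-B7-1 fluorescence of CD8+ cells relative to row control; 100% = QL9-loaded vesicles with DMSO vehicle in the same plate row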). The conditions noted are these: 2C mouse CD8+ T cells, at 7 µM, stronger effect = lower value; double positive events: measured here: CD8+/vesicle+ event percentage.
Test [7] deals with Integrin beta-1 (Homo sapiens) + Integrin alpha-4 (Homo sapiens) (UniProt P13612+P05556). As to the kind of experiment: alpha4beta1 integrin LIBS antibody binding reduction – U937 cells, HUTS-21 mAb, flow cytometry, validation set, VLA-4 allosteric modulator project, pilot screen (AID 2674;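 active = inhibition above 50%, about 3 SD of the validation set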;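 note: antibody binding induced by the VLA-4 ligand LDV present at three times its Kd; 0% = LDV ligand with antibody and no compound and 100% = antibody without LDV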). The conditions noted are these: HUTS-21 LIBS mAb binding, at 6.7 µM, stronger effect = higher value, binding induced by LDV ligand.

A short description of test [8]: calorie-restriction mimetic ROS inhibitors, yeast – validation compound set, pilot screen (AID 2706;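 active = superoxide response below 65% of plate, a cut near 3 SD across the whole screen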;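 note: yeast exposed to compound for one week at 30 degrees C before staining; 100% = mean of all compound wells on the same plate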). The settings on record: S. cerevisiae aging, superoxide DHE fluorescence; at 10 µM, stronger effect = lower value.
Test [9] deals with Beta-adrenergic receptor kinase 1 (Homo sapiens) (UniProt P25098). The test is described as follows: GRK2 binders displacing RNA aptamer, biochemical, validation, human GRK2, bead flow cytometry (AID 488806;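 active = aptamer binding inhibition above 30%, about 3 SD of noise from non-fluorescent compounds; inactive = inhibition at or below 30%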). The settings on record: bead-bound GRK2, FAM-aptamer displacement, at 10 µM, stronger effect = higher value.
Test [10] deals with AP-2 complex subunit beta (Homo sapiens) (UniProt P63010). As to the kind of experiment: beta-arrestin/AP2 interaction blockers – biochemical, validation set, GST-AP2 beads, flow cytometry, pilot screen (AID 504541;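 active = inhibition above 54%, about 3 SD of non-fluorescent compounds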;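 note: AP2 carries R879A mutation and is captured from E. coli lysate; bead-bound FITC arrestin peptide fluorescence measuring arrestin peptide binding to AP2; 0% = DMSO wells and 100% = excess unlabeled arrestin peptide control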). The settings on record: FITC arrestin peptide, at 10 µM, stronger effect = higher value, AP2 beta2 appendage fragment, R879A mutant.
Test [11] can be described thus: cytosolic pH regulators acting via V-ATPase – S. cerevisiae, pHLuorin, HTS validation (AID 504600; in the data active = response above about 15%;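 note: plate controls were DMSO for no effect and reference compound for full effect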). The settings on record: V-ATPase proton transport, at 10 µM, stronger effect = higher value.
For test [12], the system named is anti-desmoglein-3 scFv antibody binding to human DSG3. As to the kind of experiment: blockers of pathogenic pemphigus antibody–desmoglein-3 binding – biochemical, validation compound set, bead-based, flow cytometry, pilot screen (AID 588368;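 active = binding below the plate cutoff, the plate median minus 3 SD, with a reading above zero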;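 note: signal is the median channel fluorescence of bead-bound GFP antibody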). The settings on record: Protein G beads, DSG3-Fc, scFv-GFP binding, at 10 µM, stronger effect = lower value.
The nature of test [13]: Nile Red efflux blockade in pump-expressing yeast – validation compound set, multiplex, phenotypic, pilot screen (AID 588506;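 active = efflux inhibition above 0.42, the validation set average plus 4 SD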;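 note: Nile Red retained in cells so higher fluorescence means more efflux inhibition; 0 = negative control wells and 1 = enniatin B 25 µM full block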). The conditions noted are these: S. cerevisiae pump-expressing triplex, Nile Red efflux flow cytometry; at 10 µM; stronger effect = higher value; the pumps come from Candida albicans.
Test [14] has as its target ATP-binding cassette sub-family B member 6 (Homo sapiens) (UniProt Q9NP58). As to the kind of experiment: blockers of ABCB6-driven porphyrin uptake – K562-ABCB6 cells, flow cytometry, validation set, pilot screen (AID 588550;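 active = inhibition above the screen-wide mean plus 3 SD, about 51%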;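 note: 0% = DMSO wells and 100% = benzethonium chloride 70 µM positive control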). The settings on record: K562-ABCB6 porphyrin accumulation, 1 h, at 10 µM, stronger effect = higher value.
Test [15] is described as follows: AML differentiation inducers, ER-HoxA9 marrow cells – cell-based, GFP/MAC1 double positive, flow cytometry, validation set, primary screen (AID 588685;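 active = differentiation response of at least 50%, scaled between solvent and reference control, from cells with both markers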;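 note: compound exposure lasts four days before antibody staining and flow analysis; 0% = DMSO wells and 100% = 5 µM fulvestrant positive control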). The settings on record: stronger effect = higher value, normalized: vehicle 0, fulvestrant 100.

Results filed as inconclusive are left out. The source made the active and inactive calls.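 Rule for the calls, unless noted: active = percent response above a set limit, the screen-wide mean plus 3 SD (cut at about 130% in these data); inactive = the rest.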

Chain of ATP-binding cassette sub-family B member 6 (Homo sapiens) (Q9NP58 whole entry, looked up): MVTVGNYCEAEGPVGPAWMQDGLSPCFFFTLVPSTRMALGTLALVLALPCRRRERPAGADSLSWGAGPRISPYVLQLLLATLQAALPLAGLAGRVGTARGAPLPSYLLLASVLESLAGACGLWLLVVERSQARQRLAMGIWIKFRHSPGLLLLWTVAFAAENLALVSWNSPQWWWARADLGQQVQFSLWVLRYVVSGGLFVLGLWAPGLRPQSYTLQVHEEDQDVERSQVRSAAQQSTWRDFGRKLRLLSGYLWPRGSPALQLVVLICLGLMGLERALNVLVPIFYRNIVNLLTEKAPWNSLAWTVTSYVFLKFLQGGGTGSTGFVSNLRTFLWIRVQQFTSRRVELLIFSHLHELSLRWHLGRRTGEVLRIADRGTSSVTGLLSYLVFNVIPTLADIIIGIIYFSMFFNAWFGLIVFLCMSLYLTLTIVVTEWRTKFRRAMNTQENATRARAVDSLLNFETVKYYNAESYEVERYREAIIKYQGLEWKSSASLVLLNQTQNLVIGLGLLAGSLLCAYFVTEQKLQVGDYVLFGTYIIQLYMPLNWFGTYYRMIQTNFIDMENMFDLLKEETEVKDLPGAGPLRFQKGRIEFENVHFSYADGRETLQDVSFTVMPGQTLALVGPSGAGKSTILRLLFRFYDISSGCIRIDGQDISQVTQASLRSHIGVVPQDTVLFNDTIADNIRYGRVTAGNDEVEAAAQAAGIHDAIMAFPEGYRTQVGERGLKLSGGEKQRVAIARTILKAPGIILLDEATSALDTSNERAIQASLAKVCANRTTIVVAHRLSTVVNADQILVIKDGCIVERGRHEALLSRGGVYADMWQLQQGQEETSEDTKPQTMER
Chain of Beta-adrenergic receptor kinase 1 (Homo sapiens) (P25098 whole entry, looked up): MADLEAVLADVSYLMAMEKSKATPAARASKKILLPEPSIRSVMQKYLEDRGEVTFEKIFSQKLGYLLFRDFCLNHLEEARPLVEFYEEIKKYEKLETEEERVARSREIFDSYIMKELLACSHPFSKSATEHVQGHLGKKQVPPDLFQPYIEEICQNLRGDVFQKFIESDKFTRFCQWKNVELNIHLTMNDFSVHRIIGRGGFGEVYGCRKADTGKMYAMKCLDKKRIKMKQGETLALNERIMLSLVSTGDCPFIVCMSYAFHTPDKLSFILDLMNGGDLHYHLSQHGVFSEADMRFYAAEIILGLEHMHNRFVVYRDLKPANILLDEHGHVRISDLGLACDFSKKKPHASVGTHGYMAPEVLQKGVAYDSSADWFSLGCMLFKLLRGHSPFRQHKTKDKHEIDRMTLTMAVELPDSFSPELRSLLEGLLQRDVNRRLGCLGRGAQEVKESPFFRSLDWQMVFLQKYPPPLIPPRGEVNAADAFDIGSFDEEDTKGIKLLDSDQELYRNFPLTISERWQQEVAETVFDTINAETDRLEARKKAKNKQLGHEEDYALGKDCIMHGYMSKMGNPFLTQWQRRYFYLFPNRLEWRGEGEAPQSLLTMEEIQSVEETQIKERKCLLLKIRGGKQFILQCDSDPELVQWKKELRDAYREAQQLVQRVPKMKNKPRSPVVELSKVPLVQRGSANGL
Chain of Integrin beta-1 (Homo sapiens) + Integrin alpha-4 (Homo sapiens) (P05556 whole entry, looked up): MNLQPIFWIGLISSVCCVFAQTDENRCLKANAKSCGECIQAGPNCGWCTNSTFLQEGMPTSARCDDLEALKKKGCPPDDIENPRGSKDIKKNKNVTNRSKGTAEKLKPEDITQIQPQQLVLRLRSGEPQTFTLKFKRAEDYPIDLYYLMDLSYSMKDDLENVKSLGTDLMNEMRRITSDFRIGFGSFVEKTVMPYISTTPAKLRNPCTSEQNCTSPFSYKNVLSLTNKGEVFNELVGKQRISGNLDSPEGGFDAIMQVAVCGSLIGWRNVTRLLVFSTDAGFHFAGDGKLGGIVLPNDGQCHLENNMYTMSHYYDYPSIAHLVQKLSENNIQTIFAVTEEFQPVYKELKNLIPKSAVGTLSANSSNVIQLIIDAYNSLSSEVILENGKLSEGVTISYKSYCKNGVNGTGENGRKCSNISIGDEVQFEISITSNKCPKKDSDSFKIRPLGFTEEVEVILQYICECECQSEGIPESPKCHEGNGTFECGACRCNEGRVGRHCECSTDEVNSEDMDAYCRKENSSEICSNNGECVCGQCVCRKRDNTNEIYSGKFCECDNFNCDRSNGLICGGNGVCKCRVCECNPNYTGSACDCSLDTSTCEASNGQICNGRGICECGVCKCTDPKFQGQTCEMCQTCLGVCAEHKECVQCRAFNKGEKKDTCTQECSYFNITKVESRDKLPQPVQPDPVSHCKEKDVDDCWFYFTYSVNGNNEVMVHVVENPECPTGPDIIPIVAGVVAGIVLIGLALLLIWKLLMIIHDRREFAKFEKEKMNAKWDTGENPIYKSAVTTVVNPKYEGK
Chain of Integrin beta-1 (Homo sapiens) + Integrin alpha-4 (Homo sapiens) (P13612 whole entry, looked up): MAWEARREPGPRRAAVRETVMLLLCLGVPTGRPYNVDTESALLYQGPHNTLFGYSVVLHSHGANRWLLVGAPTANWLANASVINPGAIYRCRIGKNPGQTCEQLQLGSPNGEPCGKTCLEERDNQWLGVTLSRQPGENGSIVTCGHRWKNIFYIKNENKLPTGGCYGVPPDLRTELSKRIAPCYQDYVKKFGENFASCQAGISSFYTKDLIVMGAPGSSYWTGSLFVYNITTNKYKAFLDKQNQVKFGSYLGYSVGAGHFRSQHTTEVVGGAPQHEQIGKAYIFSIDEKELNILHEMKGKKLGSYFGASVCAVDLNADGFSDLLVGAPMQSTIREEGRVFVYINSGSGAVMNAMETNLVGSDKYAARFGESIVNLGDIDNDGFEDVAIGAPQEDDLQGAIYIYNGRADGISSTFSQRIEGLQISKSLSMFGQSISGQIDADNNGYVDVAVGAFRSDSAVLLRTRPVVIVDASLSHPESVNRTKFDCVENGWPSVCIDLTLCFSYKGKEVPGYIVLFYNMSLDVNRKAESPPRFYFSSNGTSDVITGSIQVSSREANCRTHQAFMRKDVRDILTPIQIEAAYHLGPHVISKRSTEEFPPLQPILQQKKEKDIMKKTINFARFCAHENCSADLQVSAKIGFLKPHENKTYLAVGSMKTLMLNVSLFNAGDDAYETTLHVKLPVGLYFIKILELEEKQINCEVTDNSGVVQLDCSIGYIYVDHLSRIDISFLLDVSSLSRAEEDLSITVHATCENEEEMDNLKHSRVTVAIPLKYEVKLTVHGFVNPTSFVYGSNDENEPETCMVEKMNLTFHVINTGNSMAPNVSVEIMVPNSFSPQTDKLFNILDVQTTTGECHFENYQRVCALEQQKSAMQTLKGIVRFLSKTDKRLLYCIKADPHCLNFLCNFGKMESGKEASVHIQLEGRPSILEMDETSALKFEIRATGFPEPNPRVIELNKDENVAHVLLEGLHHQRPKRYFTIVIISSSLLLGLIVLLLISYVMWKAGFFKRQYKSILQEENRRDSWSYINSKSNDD
Chain of AP-2 complex subunit beta (Homo sapiens) (P63010 whole entry, looked up, the tested form may be a part, one chain of several): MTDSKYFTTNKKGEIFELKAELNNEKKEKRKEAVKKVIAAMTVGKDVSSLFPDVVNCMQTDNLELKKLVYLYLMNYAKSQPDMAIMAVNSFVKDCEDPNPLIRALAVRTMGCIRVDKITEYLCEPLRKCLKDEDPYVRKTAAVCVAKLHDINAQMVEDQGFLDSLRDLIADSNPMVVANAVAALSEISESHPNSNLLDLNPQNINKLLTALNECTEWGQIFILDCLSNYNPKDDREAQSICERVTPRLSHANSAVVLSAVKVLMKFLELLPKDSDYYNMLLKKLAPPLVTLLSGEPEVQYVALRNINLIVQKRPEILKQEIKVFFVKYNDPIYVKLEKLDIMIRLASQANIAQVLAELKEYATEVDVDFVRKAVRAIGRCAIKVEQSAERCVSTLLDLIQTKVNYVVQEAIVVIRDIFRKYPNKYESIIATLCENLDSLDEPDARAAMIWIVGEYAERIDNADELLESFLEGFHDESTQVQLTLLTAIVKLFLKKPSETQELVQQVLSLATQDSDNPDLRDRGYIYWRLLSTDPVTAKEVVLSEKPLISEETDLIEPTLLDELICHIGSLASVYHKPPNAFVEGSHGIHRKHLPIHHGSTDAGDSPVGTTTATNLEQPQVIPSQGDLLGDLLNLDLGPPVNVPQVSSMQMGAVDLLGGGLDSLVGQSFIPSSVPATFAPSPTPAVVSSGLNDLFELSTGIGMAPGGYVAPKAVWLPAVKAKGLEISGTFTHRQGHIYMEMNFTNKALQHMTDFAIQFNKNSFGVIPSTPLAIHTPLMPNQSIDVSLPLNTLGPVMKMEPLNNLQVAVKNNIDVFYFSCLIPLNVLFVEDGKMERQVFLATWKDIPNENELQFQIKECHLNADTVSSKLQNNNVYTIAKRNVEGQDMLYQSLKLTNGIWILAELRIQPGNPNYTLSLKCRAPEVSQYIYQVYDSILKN

On to `CC1(C)c2ccccc2N2CC(=O)N(CC(N)=O)C21C` (stereo not given), for which the percent of DMSO control GFP in test [1] was 103% (inactive). In addition, the GFP response vs DMSO in [2] was 99.9% (inactive); in [4] it was 109% (inactive). In addition, the percent response of DMSO control in test [3] was 103% (inactive). For the same molecule, the GFP response, % of DMSO in test [5] was 105% (inactive). In test [6], this molecule gave a double positive events of 61.8%. The vesicle binding response in [6] was 243% (inactive). Further, the values for the inhibition in test [7], in test [10] and in test [14] were -5.84% (inactive), -1.94% (inactive) and 11% (inactive), respectively. Besides, the superoxide response (% of plate) in test [8] is 108% (inactive). In addition, in test [9], the aptamer binding inhibition was 3% (inactive). The response in [11] was 3.96% (inactive). The binding (% of control) in test [12] was 97.8% (inactive). For the same molecule, the efflux inhibition (fraction of control) in test [13] was -0.35 (inactive). Besides, in test [15], the differentiation response is -21.2% (inactive).
Consider `Cn1c2c(c(=O)[nH]c1=O)C(c1ccc(O)cc1)C1=C(N2)c2ccccc2C1=O` (stereo not given), for which the percent of DMSO control GFP in test [1] is 99% (inactive). In addition, the GFP response vs DMSO is 97.9% (inactive) in test [2] and 87.3% (inactive) in test [4]. The percent response of DMSO control in [3] is 101% (inactive). Further, the GFP response, % of DMSO in test [5] was 94.6% (inactive). The same molecule had a double positive events in test [6] of 62.7%. In test [6], the vesicle binding response was 228% (inactive). Further, the inhibition (as a rule, the drop in the measured response relative to a control, in per cent) in [7] was -3.04% (inactive); in [10], 8.12% (inactive); in [14] it was 9% (inactive). Moreover, in test [8], the superoxide response (% of plate) is 92.2% (inactive). In test [9], the aptamer binding inhibition is -2% (inactive). The response in [11] was -0.45% (inactive). In addition, the binding (% of control) in test [12] is 96.9% (inactive). Besides, in test [13], the efflux inhibition (fraction of control) was -0.01 (inactive). Besides, in test [15], the differentiation response is 11.1% (inactive).
For `Cc1ccccc1OCCSc1nc2ncnc(N)c2[nH]1`, the percent of DMSO control GFP in test [1] is 97.3% (inactive). The figures for the GFP response vs DMSO in test [2] and in test [4] were 105% (inactive) and 99.4% (inactive), respectively. Besides, in test [3], the percent response of DMSO control is 104% (inactive). Further, the GFP response, % of DMSO in test [5] is 103% (inactive). For the same molecule, the double positive events in test [6] was determined as 51.9%. The vesicle binding response in test [6] was 163% (inactive). The values for the inhibition in test [7], in test [10] and in [14] were 8.15% (inactive), -6.91% (inactive) and 1% (inactive), respectively. The superoxide response (% of plate) in [8] was 97.8% (inactive). For the same molecule, in test [9], the aptamer binding inhibition was 2% (inactive). For the same molecule, the response in test [11] is 3.1% (inactive). In test [12], the binding (% of control) is 96.7% (inactive). The efflux inhibition (fraction of control) in [13] is 0.06 (inactive). Besides, in [15], the differentiation response is -8.27% (inactive).
Take `COc1ccc(C2NC(=O)c3ccccc3N2)cc1OC` (stereo not given): the percent of DMSO control GFP in test [1] was 98.8% (inactive). The GFP response vs DMSO is 99.9% (inactive) in test [2] and 94.3% (inactive) in [4]. Further, in test [3], the percent response of DMSO control is 96.9% (inactive). In addition, the GFP response, % of DMSO in test [5] was 92.2% (inactive). Further, the double positive events in [6] stood at 64.4%. Besides, the vesicle binding response in test [6] is 117% (inactive). In addition, the inhibition in test [7] is 10.9% (inactive); in test [10], 3.03% (inactive); in test [14], 11% (inactive). Besides, in test [8], the superoxide response (% of plate) was 108% (inactive). In test [9], the aptamer binding inhibition was 5% (inactive). The response in [11] is 1.73% (inactive). For the same molecule, the binding (% of control) in test [12] was 95.1% (inactive). The efflux inhibition (fraction of control) in test [13] is 0.06 (inactive). The differentiation response in test [15] is -3.43% (inactive).
In the case of `CO[C@@H]1O[C@@H]2COC(c3ccccc3)O[C@@H]2[C@@H](OC)[C@@H]1O` (stereo not given in full), in test [1], the percent of DMSO control GFP is 103% (inactive). Further, the GFP response vs DMSO in test [2] was 104% (inactive); in [4], 96.4% (inactive). The percent response of DMSO control in test [3] was 106% (inactive). Further, the GFP response, % of DMSO in test [5] was 99.6% (inactive). Further, the double positive events in test [6] came to 56%. For the same molecule, the vesicle binding response in test [6] was 166% (inactive). Besides, the inhibition in test [7] is 5.36% (inactive); in test [10], 15.1% (inactive); in test [14], 4% (inactive). Moreover, in test [8], the superoxide response (% of plate) is 117% (inactive). In test [9], the aptamer binding inhibition was 5% (inactive). Besides, the response in [11] is 4.1% (inactive). The binding (% of control) in test [12] is 102% (inactive). In addition, the efflux inhibition (fraction of control) in test [13] was 0.1 (inactive). In addition, the differentiation response in test [15] is -9.89% (inactive).

For the origin of these results see PubChem BioAssay.
